In PubChem BioAssay AID1159580 (chemical genetic matrix, 2015):
Out of some 5,500 compounds screened, about 2,000 (36%) were called active. About 18% were inconclusive and are not listed. Cut-off read from the data, not from the text of the source: active = normalized growth mostly below about 0.91 (no sharp cut-off); inconclusive = no clear call, values can overlap the other calls; inactive = mostly above about 0.92. The list shows a part of the results.

Experiment: chemical genetic growth profiling, strain panel (AID 1159580);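 note: tested at 20 µM; growth read once vehicle control cultures reached saturation at 30 °C; 1 = growth at the plate median or of vehicle wells; lower values mean less growth of the strain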
Details: S. cerevisiae deletion strains, growth OD
[1] = locus YDL101C, strain DUN1, hits give low values
[2] = locus YHR030C, strain SLT2, hits give low values

Measured: normalized growth

N#Cc1cccc(CSc2nc3ccc(C(F)(F)F)cc3[nH]2)c1
active: locus YLR113W, strain HOG1, hits give low values 0.793
inactive: locus YAR019C, strain CDC15, hits give low values 0.965 | locus YBL105C, strain PKC1, hits give low values 0.968 | locus YBR135W, strain CKS1, hits give low values 0.973 | locus YBR136W, strain MEC1, hits give low values 0.968 | locus YBR160W, strain CDC28, hits give low values 0.968 | locus YDL017W, strain CDC7, hits give low values 0.972 | locus YDL028C, strain MPS1, hits give low values 0.978 | [1] 0.969 | locus YDL108W, strain KIN28, hits give low values 0.973 | locus YDL132W, strain cdc53, hits give low values 0.976 | locus YDL214C, strain PRR2, hits give low values 0.893 | locus YDR052C, strain DBF4, hits give low values 0.962 | locus YDR054C, strain cdc34, hits give low values 0.962 | locus YDR226W, strain ADK1, hits give low values 0.969 | locus YDR477W, strain SNF1, hits give low values 0.903 | locus YER123W, strain YCK3, hits give low values 0.881 | locus YER133W, strain GLC7, hits give low values 0.895 | locus YFL009W, strain cdc4, hits give low values 0.974 | locus YFL029C, strain CAK1, hits give low values 0.966 | locus YFR003C, strain YPI1, hits give low values 0.97 | locus YFR019W, strain FAB1, hits give low values 0.936 | locus YFR028C, strain CDC14, hits give low values 0.971 | locus YGR040W, strain KSS1, hits give low values 0.908 | locus YGR052W, strain FMP48, hits give low values 0.938 | locus YGR092W, strain DBF2, hits give low values 0.933 | [2] 0.858 | locus YHR079C, strain IRE1, hits give low values 0.851 | locus YHR082C, strain KSP1, hits give low values 0.965 | locus YHR205W, strain SCH9, hits give low values 0.898 | locus YIL147C, strain SLN1, hits give low values 0.972 | locus YJL095W, strain BCK1, hits give low values 0.901 | locus YJL128C, strain PBS2, hits give low values 0.909 | locus YJL157C, strain FAR1, hits give low values 0.89 | locus YJR016C, strain ILV3, hits give low values 0.97 | locus YJR066W, strain TOR1 (second series), hits give low values 0.848 | locus YJR066W, strain TOR1, hits give low values 0.935 | locus YKL048C, strain ELM1, hits give low values 0.963 | locus YKL067W, strain YNK1, hits give low values 0.889 | locus YKL101W, strain HSL1, hits give low values 0.901 | locus YKL193C, strain SDS22, hits give low values 0.973 | locus YKL203C, strain TOR2, hits give low values 0.937 | locus YLR133W, strain CKI1, hits give low values 0.898 | locus YLR403W, strain SFP1, hits give low values 0.907 | locus YML070W, strain DAK1, hits give low values 0.889 | locus YMR001C, strain CDC5, hits give low values 0.971 | locus YMR205C, strain PFK2 (second series), hits give low values 0.924 | locus YMR277W, strain FCP1, hits give low values 0.969 | locus YNL006W, strain LST8, hits give low values 0.97 | locus YNL020C, strain ARK1, hits give low values 0.892 | locus YNL161W, strain CBK1, hits give low values 0.965 | locus YNL183C, strain NPR1, hits give low values 0.92 | locus YNL207W, strain RIO2, hits give low values 0.966 | locus YNL222W, strain SSU72, hits give low values 0.976 | locus YNL307C, strain MCK1 (second series), hits give low values 0.89 | locus YOL078W, strain AVO1, hits give low values 0.974 | locus YOL136C, strain PFK27, hits give low values 0.858 | locus YOR061W, strain CKA2, hits give low values 0.9 | locus YOR119C, strain RIO1, hits give low values 0.962 | locus YOR231W, strain MKK1, hits give low values 0.871 | locus YOR329C, strain SCD5, hits give low values 0.96 | locus YPL031C, strain PHO85, hits give low values 0.88 | locus YPL153C, strain RAD53, hits give low values 0.899 | locus YPL204W, strain HRR25, hits give low values 0.877 | locus YPL209C, strain IPL1, hits give low values 0.967 | locus YPL256C, strain CLN2, hits give low values 0.882 | locus YPR025C, strain CCL1, hits give low values 0.972 | locus YPR106W, strain ISR1, hits give low values 0.956 | locus YPR111W, strain DBF20, hits give low values 0.946 | strain NNK1, hits give low values 0.944 | strain TSCII, hits give low values 0.965

N#Cc1cccc(CSC2=NCN(C3CC3)CN2)c1
inactive: locus YAL013W, strain DEP1, hits give low values 1 | locus YBR229C, strain ROT2, hits give low values 1.01 | [1] 0.98 | locus YDR150W, strain NUM1, hits give low values 0.934 | locus YEL061C, strain CIN8, hits give low values 1.02 | locus YGR078C, strain PAC10, hits give low values 0.996 | [2] 1 | locus YHR087W, strain rtc3, hits give low values 1.03 | locus YJL187C, strain SWE1, hits give low values 1 | locus YJR043C, strain POL32, hits give low values 0.979 | locus YJR075W, strain HOC1, hits give low values 0.989 | locus YKL190W, strain CNB1, hits give low values 1.01 | locus YLR039C, strain RIC1, hits give low values 1.05 | locus YLR058C, strain SHM2 (second series), hits give low values 1.01 | locus YLR085C, strain ARP6, hits give low values 0.993 | locus YLR262C, strain YPT6, hits give low values 1.04 | locus YML094W, strain GIM5, hits give low values 1.01 | locus YMR219W, strain ESC1, hits give low values 1.01 | locus YMR263W, strain SAP30, hits give low values 0.952 | locus YMR307W, strain GAS1, hits give low values 0.978 | locus YNL153C, strain GIM3, hits give low values 0.997 | locus YNL298W, strain CLA4 (second series), hits give low values 1.02 | locus YNL322C, strain KRE1, hits give low values 0.999 | locus YNR030W, strain Alg12, hits give low values 1.02 | locus YPL055C, strain LGE1, hits give low values 0.886 | locus YPL241C, strain CIN2, hits give low values 1.01 | locus YPR135W, strain CTF4, hits give low values 1
